Source: PubChem BioAssay (EPA / NIEHS)
Records with an inconclusive call do not appear. Activity calls are given as the source filed them. The calls were made as follows: active = hit-call score of the fitted dose curve at least 0.9, where 1 is the maximum; inconclusive = response in the unintended direction; inactive = score below 0.9.

Legend:
[1] = TOX21_p53_BLA_p2_viability: Viability Assessment in the Tox21 HCT-116 p53 Agonism Beta-lactamase Assay, Phase 2 (AID 2283591);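 also: actives lower the ATP signal meaning cytotoxicity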
Procedure, shortened: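 Cytotoxicity readout: CellTiter-Glo ATP luminescence, 30 min at room temperature, after the beta-lactamase read. Cells were HCT116 exposed 16 h at 37C to compounds pin-transferred at 217-fold dilution from DMSO stocks.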

[2] = target: Cellular tumor antigen p53 (Homo sapiens) (UniProt P04637); test: TOX21_p53_BLA_p2_ratio: Tox21 HCT-116 p53 Agonism Beta-lactamase Assay, Ratio, Phase 2 (AID 2283592)
Chain of Cellular tumor antigen p53 (Homo sapiens) (P04637 whole entry, looked up): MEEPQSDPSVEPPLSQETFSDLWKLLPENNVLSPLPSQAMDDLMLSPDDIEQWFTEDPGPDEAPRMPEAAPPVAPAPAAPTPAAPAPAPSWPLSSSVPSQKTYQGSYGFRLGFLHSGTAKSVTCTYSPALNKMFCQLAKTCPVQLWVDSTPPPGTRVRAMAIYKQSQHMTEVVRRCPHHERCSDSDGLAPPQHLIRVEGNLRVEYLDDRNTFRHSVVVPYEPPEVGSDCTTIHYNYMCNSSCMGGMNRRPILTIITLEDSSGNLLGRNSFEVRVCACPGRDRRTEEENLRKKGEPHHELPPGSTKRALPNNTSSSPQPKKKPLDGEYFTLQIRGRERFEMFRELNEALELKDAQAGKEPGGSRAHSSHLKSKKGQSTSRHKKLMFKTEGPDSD
Procedure, shortened: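 An inducible beta-lactamase reporter in HCT116 cells signals p53 pathway activation. After 16 h chemical exposure at 37C, cells load CCF4-AM substrate for 2 h at room temperature; activity is the cleaved/uncleaved emission ratio relative to DMSO.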

[3] = TOX21_p53_BLA_p3_viability: Viability Assessment in the Tox21 HCT-116 p53 Agonism Beta-lactamase Assay, Phase 3 (AID 2283593);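 also: cells exposed to compound for 16 h before reading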
Procedure, shortened: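 Cellular ATP was quantified by CellTiter-Glo luminescence, read after 30 min at room temperature. Beforehand, HCT116 cells (4000/well) received compound 5 h post-seeding, 217-fold diluted from DMSO, then incubated 16 h at 37C.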

[4] = TOX21_p53_BLA_p4_viability: Viability Assessment in the Tox21 HCT-116 p53 Agonism Beta-lactamase Assay, Phase 4 (AID 2283597);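 also: hits lower the luminescence signal meaning cytotoxicity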
Procedure, shortened: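 Compound exposure of HCT116 cells lasts 16 h at 37C, 5% CO2, with DMSO stocks diluted 217-fold. Cellular ATP is then quantified by CellTiter-Glo luminescence after 30 min at room temperature.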

[5] = target: Cellular tumor antigen p53 (Homo sapiens) (UniProt P04637); test: TOX21_p53_BLA_p5_ratio: Tox21 HCT-116 p53 Agonism Beta-lactamase Assay, Ratio, Phase 5 (AID 2283599)
Procedure, shortened: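 Beta-lactamase reporter ratio (blue 460 nm over green 530 nm, 405 nm excitation) after 2 h CCF4-AM loading, in HCT-116 cells exposed 16 h at 37 C to compounds pinned at 217-fold dilution. Increases relative to DMSO baseline scored.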

[6] = TOX21_p53_BLA_p5_viability: Viability Assessment in the Tox21 HCT-116 p53 Agonism Beta-lactamase Assay, Phase 5 (AID 2283600)
Procedure, shortened: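 Counter-readout for cytotoxicity: ATP-dependent luminescence from CellTiter-Glo, read in the beta-lactamase wells after 30 min at RT, following a 16 h compound exposure at 37C.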

[7] = target: Cellular tumor antigen p53 (Homo sapiens) (UniProt P04637); test: TOX21_p53_BLA_p4_ratio: Tox21 HCT-116 p53 Agonism Beta-lactamase Assay, Ratio, Phase 4 (AID 2283601)
Procedure, shortened: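 Signal is the blue/green (460nm/530nm) ratio of cleaved versus uncleaved CCF4-AM substrate, read after 2 h substrate loading. Cells were HCT116 carrying the p53-responsive beta-lactamase reporter, dosed 16 h at 37C, 5% CO2; CellTiter-Glo measured in parallel.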

Measured: AC50

CC(C)CN(C[C@@H](O)[C@H](Cc1ccccc1)NC(=O)O[C@H]1CO[C@H]2OCC[C@H]21)S(=O)(=O)c1ccc(N)cc1
inactive: all assays above

CC(C)N1CCN(c2ccc(OC[C@H]3CO[C@](Cn4cncn4)(c4ccc(Cl)cc4Cl)O3)cc2)CC1
active: [4] 10.3 µM
inactive: all other assays above

CCOC(=O)c1cnc2c(cnn2CC)c1NN=C(C)C
inactive: all assays above

C=Cc1ccccc1
inactive: all assays above

On1nnc2ccccc21
inactive: all assays above

CCCCCCCCCCCCCCCC[N+](C)(C)CCN(Cc1ccc(OC)cc1)c1ncccn1
active: [4] 17.3 µM
inactive: all other assays above

CN1CCN(CCC=C2c3ccccc3Sc3ccc(S(=O)(=O)N(C)C)cc32)CC1
active: [4] 34.9 µM | [7] 43.7 µM
inactive: all other assays above

CCCCC(CC)COC(=O)C(C#N)=C(c1ccccc1)c1ccccc1 (stereo not given)
inactive: all assays above

C[C@]12C=CC(=O)N[C@@H]1CC[C@@H]1[C@@H]2CC[C@]2(C)[C@@H](C(=O)Nc3cc(C(F)(F)F)ccc3C(F)(F)F)CC[C@@H]12
active: [3] 7.37 µM
inactive: all other assays above

Nc1nc(-c2ccccc2)c(Br)c(=O)[nH]1
inactive: all assays above

Nc1cccc(S(=O)(=O)O)c1
inactive: all assays above

S=c1nccc[nH]1
inactive: all assays above

CC(C(=O)O)c1ccc(C(=O)c2ccccc2)s1 (stereo not given)
inactive: all assays above

Cc1cc(CC(=O)O)c(C)n1-c1ccc(Cl)cc1
inactive: all assays above

CCOC(=O)NNc1ccc(N(CC)CC(C)O)nn1 (stereo not given)
inactive: all assays above

O=C1c2ccccc2Cc2ccccc21
inactive: all assays above

CCOc1ccc(N=Nc2ccc(N)cc2N)cc1
inactive: all assays above

CCOc1ccc(NC(C)=O)cc1N
inactive: all assays above

Cc1c(C(=O)O)cccc1[N+](=O)[O-]
inactive: all assays above

CCCCCCCCCCCC(=O)OC[C@@H](O)[C@H]1OC[C@H](OCCO)[C@H]1OCCO
inactive: all assays above

NC(N)=NC(=O)Cc1c(Cl)cccc1Cl
inactive: all assays above

O=C(O)c1ccc(OCCCOc2ccc(C(=O)O)cc2)cc1
inactive: all assays above

Cc1cc(N)c2cc(NC(=O)Nc3ccc4nc(C)cc(N)c4c3)ccc2n1
active: [4] 29.7 µM
inactive: all other assays above

O=C1c2ccccc2C(=O)N1CCl
inactive: all assays above

COC(=O)[C@H]1[C@H]2C[C@@H]3c4[nH]c5cc(OC)ccc5c4CCN3C[C@H]2C[C@@H](OC(=O)/C=C/c2cc(OC)c(OC)c(OC)c2)[C@@H]1OC
inactive: all assays above
